From paper PMC7862700, “An all-to-all approach to the identification of sequence-specific readers for epigenetic DNA modifications on cytosine”

Assays:
Experiment in all cases: DAPPL (digital affinity profiling via proximity ligation, sequencing); 10 mM Tris-HCl pH 7.5, 50 mM NaCl, 1 mM DTT, 4% glycerol, room temperature, 30 min; GST-TFs on glutathione beads, 16-mer random dsDNA library, 0.1% formaldehyde crosslink after washing; high values mean tight binding
Conditions in all cases: protein: recombinant; tags: N-terminal GST; dsDNA, one strand shown
[1] = molecular target: T1, FLI1 (Homo sapiens, UniProt Q01543 1-452)
T1 sequence: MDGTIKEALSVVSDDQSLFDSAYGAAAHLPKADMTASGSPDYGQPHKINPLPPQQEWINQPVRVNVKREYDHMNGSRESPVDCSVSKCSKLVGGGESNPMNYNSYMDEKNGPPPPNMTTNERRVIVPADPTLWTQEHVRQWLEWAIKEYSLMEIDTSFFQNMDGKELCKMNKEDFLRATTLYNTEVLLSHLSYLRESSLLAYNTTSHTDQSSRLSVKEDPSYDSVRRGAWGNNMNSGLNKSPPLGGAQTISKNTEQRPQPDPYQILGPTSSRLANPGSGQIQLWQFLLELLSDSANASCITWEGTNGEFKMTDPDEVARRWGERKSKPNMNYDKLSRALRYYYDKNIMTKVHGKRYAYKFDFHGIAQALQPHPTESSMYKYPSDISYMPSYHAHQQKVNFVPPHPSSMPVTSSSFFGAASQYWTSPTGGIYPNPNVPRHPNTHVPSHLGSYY
Method in brief: (§1)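 GST fusions of human transcription factors were expressed in yeast and captured with glutathione beads. Once given DNA barcodes and pooled alongside a tag-only sample, they were incubated for 30 min at room temperature with 200 nmole of a random double-stranded 16-mer DNA library in Tris/NaCl/DTT/glycerol buffer, then washed, crosslinked (0.1% formaldehyde), proximity-ligated, PCR-amplified and sequenced on an Illumina NextSeq500. The binding signal of each hexamer is its read frequency for a factor divided by its frequency for the tag-only sample.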

[2] = molecular target: T2, ELK1 (Homo sapiens, UniProt P19419 1-428)
T2 sequence: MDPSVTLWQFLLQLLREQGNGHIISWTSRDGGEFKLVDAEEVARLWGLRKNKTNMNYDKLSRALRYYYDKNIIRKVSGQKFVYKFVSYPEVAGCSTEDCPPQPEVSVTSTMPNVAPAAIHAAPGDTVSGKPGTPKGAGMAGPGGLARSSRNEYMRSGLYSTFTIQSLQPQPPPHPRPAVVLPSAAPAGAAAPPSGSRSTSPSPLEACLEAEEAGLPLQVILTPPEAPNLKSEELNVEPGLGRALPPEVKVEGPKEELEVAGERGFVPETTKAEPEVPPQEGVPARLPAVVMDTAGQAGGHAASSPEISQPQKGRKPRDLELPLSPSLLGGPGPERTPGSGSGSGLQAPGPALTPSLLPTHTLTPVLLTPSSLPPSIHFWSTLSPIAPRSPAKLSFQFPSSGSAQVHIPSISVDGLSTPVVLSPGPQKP
Method in brief: as §1

[3] = molecular target: T3, GABPA (Homo sapiens, UniProt Q06546 1-454)
T3 sequence: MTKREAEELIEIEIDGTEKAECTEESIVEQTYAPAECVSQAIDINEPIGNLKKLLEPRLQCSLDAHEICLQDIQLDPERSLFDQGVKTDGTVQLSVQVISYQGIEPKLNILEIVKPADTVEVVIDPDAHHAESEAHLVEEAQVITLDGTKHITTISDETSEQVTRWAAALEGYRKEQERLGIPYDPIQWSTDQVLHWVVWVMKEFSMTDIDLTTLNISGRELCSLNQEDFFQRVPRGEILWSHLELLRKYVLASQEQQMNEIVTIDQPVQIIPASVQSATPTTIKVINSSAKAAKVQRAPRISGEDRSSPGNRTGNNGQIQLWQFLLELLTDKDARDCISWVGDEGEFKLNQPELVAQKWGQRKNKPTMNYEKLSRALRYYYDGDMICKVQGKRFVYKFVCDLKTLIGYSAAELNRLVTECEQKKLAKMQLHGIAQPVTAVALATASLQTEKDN
Method in brief: as §1

[4] = molecular target: T4, ERG (Homo sapiens, UniProt P11308 1-479)
T4 sequence: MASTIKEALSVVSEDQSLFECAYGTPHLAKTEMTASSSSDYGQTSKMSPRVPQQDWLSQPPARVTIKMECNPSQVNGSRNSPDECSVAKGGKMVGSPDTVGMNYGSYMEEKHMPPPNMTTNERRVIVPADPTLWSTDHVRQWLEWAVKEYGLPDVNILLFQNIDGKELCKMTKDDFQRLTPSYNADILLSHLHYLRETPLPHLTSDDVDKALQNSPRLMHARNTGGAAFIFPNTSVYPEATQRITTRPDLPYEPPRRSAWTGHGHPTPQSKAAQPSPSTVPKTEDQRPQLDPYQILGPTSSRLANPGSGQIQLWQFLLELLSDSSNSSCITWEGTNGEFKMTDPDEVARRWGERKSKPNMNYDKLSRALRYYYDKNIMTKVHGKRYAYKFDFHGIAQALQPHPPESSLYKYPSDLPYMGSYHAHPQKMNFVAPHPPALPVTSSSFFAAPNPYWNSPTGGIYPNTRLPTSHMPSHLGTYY
Method in brief: as §1

[5] = molecular target: ELF1 (Homo sapiens, UniProt P32519 1-619)
Method in brief: as §1

[6] = molecular target: T5, EHF (Homo sapiens, UniProt Q9NZC4 1-300)
T5 sequence: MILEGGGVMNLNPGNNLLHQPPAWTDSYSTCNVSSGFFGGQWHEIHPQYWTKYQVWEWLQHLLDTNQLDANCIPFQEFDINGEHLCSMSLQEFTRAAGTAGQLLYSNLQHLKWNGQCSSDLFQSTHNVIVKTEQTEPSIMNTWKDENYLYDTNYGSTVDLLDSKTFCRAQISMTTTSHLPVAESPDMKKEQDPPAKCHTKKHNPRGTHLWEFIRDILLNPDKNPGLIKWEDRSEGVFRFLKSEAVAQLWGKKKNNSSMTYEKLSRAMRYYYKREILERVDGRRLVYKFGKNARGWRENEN
Method in brief: as §1

[7] = molecular target: SPI1 (Homo sapiens, UniProt P17947 1-270)
Method in brief: as §1

[8] = molecular target: SPIB (Homo sapiens, UniProt Q01892 1-262)
Method in brief: as §1

[9] = molecular target: T6, ELK3 (Homo sapiens, UniProt P41970 1-407)
T6 sequence: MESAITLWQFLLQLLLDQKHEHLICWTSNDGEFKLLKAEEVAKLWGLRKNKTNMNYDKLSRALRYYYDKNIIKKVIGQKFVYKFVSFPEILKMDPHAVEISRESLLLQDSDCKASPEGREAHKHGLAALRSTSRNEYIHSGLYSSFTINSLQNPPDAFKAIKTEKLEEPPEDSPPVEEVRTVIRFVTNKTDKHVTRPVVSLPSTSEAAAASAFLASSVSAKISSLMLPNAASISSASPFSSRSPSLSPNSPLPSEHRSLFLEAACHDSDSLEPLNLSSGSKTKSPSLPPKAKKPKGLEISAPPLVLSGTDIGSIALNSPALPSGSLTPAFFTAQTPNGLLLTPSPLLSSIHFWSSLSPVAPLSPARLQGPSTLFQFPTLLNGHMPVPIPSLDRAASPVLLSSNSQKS
Method in brief: as §1

Chain of SPIB (Q01892 whole entry): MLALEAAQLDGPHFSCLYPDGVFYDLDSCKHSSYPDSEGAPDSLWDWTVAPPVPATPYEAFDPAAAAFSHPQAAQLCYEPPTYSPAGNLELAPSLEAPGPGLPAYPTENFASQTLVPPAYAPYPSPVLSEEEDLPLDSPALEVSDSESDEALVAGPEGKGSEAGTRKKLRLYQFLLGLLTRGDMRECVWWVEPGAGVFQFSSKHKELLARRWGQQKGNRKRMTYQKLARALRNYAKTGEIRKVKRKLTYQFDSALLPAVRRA
Chain of ELF1 (P32519 whole entry): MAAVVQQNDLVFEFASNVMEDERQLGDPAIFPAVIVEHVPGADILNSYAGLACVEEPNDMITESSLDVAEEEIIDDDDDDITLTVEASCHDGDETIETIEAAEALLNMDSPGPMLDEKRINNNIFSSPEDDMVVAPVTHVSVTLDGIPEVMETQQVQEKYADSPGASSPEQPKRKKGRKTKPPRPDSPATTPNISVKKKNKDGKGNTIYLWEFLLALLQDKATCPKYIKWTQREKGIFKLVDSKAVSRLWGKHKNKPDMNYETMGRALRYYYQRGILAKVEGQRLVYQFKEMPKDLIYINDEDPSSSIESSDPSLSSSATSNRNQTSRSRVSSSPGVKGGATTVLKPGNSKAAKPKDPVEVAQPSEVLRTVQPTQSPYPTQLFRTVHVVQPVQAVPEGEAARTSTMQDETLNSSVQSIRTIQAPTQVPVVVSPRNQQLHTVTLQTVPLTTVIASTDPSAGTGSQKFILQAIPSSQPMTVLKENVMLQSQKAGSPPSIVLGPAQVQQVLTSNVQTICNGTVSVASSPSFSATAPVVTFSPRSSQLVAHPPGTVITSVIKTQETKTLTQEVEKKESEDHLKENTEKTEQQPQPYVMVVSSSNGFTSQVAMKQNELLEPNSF

Row | Sequence | binding signal [1] | binding signal [2] | binding signal [3] | binding signal [4] | binding signal [5] | binding signal [6] | binding signal [7] | binding signal [8] | binding signal [9]
1 | ACTAGC | 1.23 fold enrichment (6-mer frequency, TF over GST control) | 1.18 fold enrichment (6-mer frequency, TF over GST control) | 1.26 fold enrichment (6-mer frequency, TF over GST control) | 1.21 fold enrichment (6-mer frequency, TF over GST control) | 1.15 fold enrichment (6-mer frequency, TF over GST control) | 1.11 fold enrichment (6-mer frequency, TF over GST control) | 1.28 fold enrichment (6-mer frequency, TF over GST control) | 1.22 fold enrichment (6-mer frequency, TF over GST control) | 1.1 fold enrichment (6-mer frequency, TF over GST control)
2 | CCGATA | 1.16 fold enrichment (6-mer frequency, TF over GST control) | 1.13 fold enrichment (6-mer frequency, TF over GST control) | 1.14 fold enrichment (6-mer frequency, TF over GST control) | 1.14 fold enrichment (6-mer frequency, TF over GST control) | 1.17 fold enrichment (6-mer frequency, TF over GST control) | 1.18 fold enrichment (6-mer frequency, TF over GST control) | 1.09 fold enrichment (6-mer frequency, TF over GST control) | 1.03 fold enrichment (6-mer frequency, TF over GST control) | 1.14 fold enrichment (6-mer frequency, TF over GST control)
3 | AGATTT | 1.12 fold enrichment (6-mer frequency, TF over GST control) | 1.14 fold enrichment (6-mer frequency, TF over GST control) | 1.08 fold enrichment (6-mer frequency, TF over GST control) | 1.21 fold enrichment (6-mer frequency, TF over GST control) | 1.11 fold enrichment (6-mer frequency, TF over GST control) | 1.2 fold enrichment (6-mer frequency, TF over GST control) | 1.13 fold enrichment (6-mer frequency, TF over GST control) | 1.09 fold enrichment (6-mer frequency, TF over GST control) | 1.01 fold enrichment (6-mer frequency, TF over GST control)
4 | GTTTTT | 1.31 fold enrichment (6-mer frequency, TF over GST control) | 1.19 fold enrichment (6-mer frequency, TF over GST control) | 1.4 fold enrichment (6-mer frequency, TF over GST control) | 1.17 fold enrichment (6-mer frequency, TF over GST control) | 1.34 fold enrichment (6-mer frequency, TF over GST control) | 1.38 fold enrichment (6-mer frequency, TF over GST control) | 1.42 fold enrichment (6-mer frequency, TF over GST control) | 1.36 fold enrichment (6-mer frequency, TF over GST control) | 1.51 fold enrichment (6-mer frequency, TF over GST control)
5 | AAAACC | 1.12 fold enrichment (6-mer frequency, TF over GST control) | 1.05 fold enrichment (6-mer frequency, TF over GST control) | 1.16 fold enrichment (6-mer frequency, TF over GST control) | 1.13 fold enrichment (6-mer frequency, TF over GST control) | 1.21 fold enrichment (6-mer frequency, TF over GST control) | 1.18 fold enrichment (6-mer frequency, TF over GST control) | 1.27 fold enrichment (6-mer frequency, TF over GST control) | 1.19 fold enrichment (6-mer frequency, TF over GST control) | 1.26 fold enrichment (6-mer frequency, TF over GST control)
6 | CAATTA | 1.05 fold enrichment (6-mer frequency, TF over GST control) | 1.11 fold enrichment (6-mer frequency, TF over GST control) | 1.1 fold enrichment (6-mer frequency, TF over GST control) | 1.05 fold enrichment (6-mer frequency, TF over GST control) | 1.1 fold enrichment (6-mer frequency, TF over GST control) | 1.07 fold enrichment (6-mer frequency, TF over GST control) | 1.15 fold enrichment (6-mer frequency, TF over GST control) | 1.16 fold enrichment (6-mer frequency, TF over GST control) | 1.05 fold enrichment (6-mer frequency, TF over GST control)
7 | TCTATT | 1.33 fold enrichment (6-mer frequency, TF over GST control) | 1.3 fold enrichment (6-mer frequency, TF over GST control) | 1.18 fold enrichment (6-mer frequency, TF over GST control) | 1.25 fold enrichment (6-mer frequency, TF over GST control) | 1.29 fold enrichment (6-mer frequency, TF over GST control) | 1.28 fold enrichment (6-mer frequency, TF over GST control) | 1.28 fold enrichment (6-mer frequency, TF over GST control) | 1.28 fold enrichment (6-mer frequency, TF over GST control) | 1.18 fold enrichment (6-mer frequency, TF over GST control)
